From PubChem BioAssay
Unmarked numbers belong to inactive results. The source made the active and inactive calls.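 The calls were made as follows: active = thallium flux through the channel raised or lowered by more than 3 SD from vehicle-only wells, actives on both sides; inactive = the rest.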

Legend:
Assay in all cases: modulators of BK channel variants, profiling panel, selectivity assay, cell-based, U2OS BacMam, thallium flux, beta subunits (AID 1259406);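 also: initial slope of Thallos dye fluorescence rise after thallium is added; log ratio against the mean of 0.3% DMSO vehicle wells on the same plate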
F380Y = conditions: at 30 µM
F380Y/beta1 = conditions: at 30 µM
F380Y/beta2Delta = conditions: at 30 µM
F380Y/beta4 = conditions: at 30 µM
[1] = molecular target: Calcium-activated potassium channel subunit alpha-1 (Homo sapiens) + Leucine-rich repeat-containing protein 26 (Homo sapiens) (UniProt Q12791+Q2I0M4); conditions: F380Y/Slo1WT/gamma1, at 30 µM
R275C = conditions: at 30 µM
R275C/beta1 = conditions: at 30 µM
R275C/beta2Delta = conditions: at 30 µM
R275C/beta4 = conditions: at 30 µM
R275C/Slo1WT/beta2 = conditions: at 30 µM

Chain of Calcium-activated potassium channel subunit alpha-1 (Homo sapiens) + Leucine-rich repeat-containing protein 26 (Homo sapiens) (Q2I0M4 whole entry, looked up, one chain of several): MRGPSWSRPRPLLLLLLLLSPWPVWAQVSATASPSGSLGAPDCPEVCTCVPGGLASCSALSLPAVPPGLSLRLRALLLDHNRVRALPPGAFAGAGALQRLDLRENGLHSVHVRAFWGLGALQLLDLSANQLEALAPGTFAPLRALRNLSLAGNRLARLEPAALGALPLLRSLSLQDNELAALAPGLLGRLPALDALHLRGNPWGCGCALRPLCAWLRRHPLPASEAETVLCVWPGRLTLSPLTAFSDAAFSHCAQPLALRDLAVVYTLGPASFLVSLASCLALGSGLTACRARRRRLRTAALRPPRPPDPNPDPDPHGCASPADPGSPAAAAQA

SMILES	log fold change Tl+ flux (F380Y)	log fold change Tl+ flux (F380Y/beta1)	log fold change Tl+ flux (F380Y/beta2Delta)	log fold change Tl+ flux (F380Y/beta4)	log fold change Tl+ flux [1]	log fold change Tl+ flux (R275C)	log fold change Tl+ flux (R275C/beta1)	log fold change Tl+ flux (R275C/beta2Delta)	log fold change Tl+ flux (R275C/beta4)	log fold change Tl+ flux (R275C/Slo1WT/beta2)
Cc1cnc(N)c(C)n1	0.0781	0.0374	0.0872	-0.0219	0.00805	-0.0212	-0.0766	0.039	-0.0212	0.0123
CCCCC#Cc1ccc(C(=O)NNC(=O)Nc2ccccc2)o1	0.0775	-0.0382	0.0115	0.00448	-0.0213	0.0317	0.0182	-0.00673	-0.0333	0.023
O=C1c2cccc3c(Sc4ccccc4)ccc(c23)C(=O)N1CCc1ccccn1	0.00854	-0.00319	-0.0137	0.0446	0.0111	-0.0274	-0.0207	0.02	-0.00592	0.0318
COC(=O)c1ccc(C=Cc2cccc(Cl)c2)s1	-0.0764	-0.0156	-0.00709	-0.264 (active)	-0.421 (active)	-0.198 (active)	-0.192 (active)	-0.00722	-0.0416	-0.104 (active)
O=C(c1ncoc1-c1ccccc1)N(Cc1ccccn1)Cc1ccccn1	0.0015	0.0293	-0.0298	0.051	-0.0237	-0.0056	0.0298	0.0379	0.0394	0.033
CC1=NC2SC=C(c3ccccc3Cl)N2C(=O)C1 (stereo not given)	-0.0123	0.0244	-0.0252	0.00331	-0.0675	-0.0205	0.0259	-0.0444	0.037	0.0321
O=C(NNc1c(Cl)cccc1Cl)c1csc(Cc2c(Cl)cccc2Cl)n1	0.031	-0.0231	0.0346	-0.048	-0.0234	0.0148	-0.0344	0.00139	-0.00534	0.0322
CSc1n[nH]c(N)c1S(=O)(=O)C(C)C	0.0369	0.0175	0.0116	-0.00921	0.0306	-0.018	0.0133	-0.00282	0.0217	0.0141
COC(=O)c1sccc1NN=C(C)c1ccc(NC(=O)C(Cl)Cl)cc1	0.0593	-0.0356	0.0103	-0.0317	0.0385	-0.0133	-0.0386	-0.0375	-0.0101	0.0362
Cc1cc(C)c2cc(C(=O)Nc3ccccc3SCc3cccc(Cl)c3F)[nH]c2c1	0.0408	0.0143	0.00341	-0.00891	-0.00142	0.000963	0.041	0.02	0.00151	0.025
COc1ccc(CNCc2cc(OC)c(OC)c(OC)c2)cc1	-0.0783	0.0429	-0.0785	-0.1 (active)	-0.099	-0.0423	0.0356	-0.0892 (active)	-0.0177	-0.102 (active)
Clc1ccc(-n2nnnc2-c2cccnc2)c(Cl)c1	0.0135	-0.0393	-0.0638	0.0275	0.00547	0.00315	0.0215	-0.00811	0.00931	0.0349
COC(=O)C1=C(C)NC(C)=C(C(=O)OC)C1c1ccccc1	-0.0145	0.00442	-0.0123	0.0301	0.0229	0.00578	0.033	-0.018	0.0507	0.0172
COc1ccc(CCN=Cc2ccccn2)cc1OC	-0.038	0.0306	0.00295	-0.00225	-0.032	-0.0485	-0.0399	-0.0772	-0.0204	-0.00322
COc1ccc(C(=O)NNC(=O)c2c(OC)cc(C(F)(F)F)cc2C(F)(F)F)cc1	0.044	0.017	-0.00926	0.0361	0.00672	0.0148	0.0608	0.00715	0.021	0.015
O=C(O)c1ccccc1C(=O)NCc1ccccc1OC(F)(F)F	-0.05	-0.0181	-0.0248	0.0063	-0.076	-0.0155	-0.0505	-0.0385	-0.0255	0.0015
CCCCCc1c(C)nc(-c2ccccn2)[nH]c1=O	-0.0547	-0.0236	-0.0415	-0.0388	-0.0142	0.00744	0.00404	0.0392	0.0188	-0.0181
CCOC(=O)c1ccc(-n2sccc2=O)cc1	-0.0987	0.078	-0.0422	-0.0664	0.0683	0.0277	0.179 (active)	0.113 (active)	0.141 (active)	0.0482
CCOC(=O)CCSC1=NC(c2cccs2)C(C(=O)OCC)=C(C)N1 (stereo not given)	-0.00248	-0.0154	-0.0693	-0.0516	-0.0633	-0.0523	-0.0288	-0.0824	-0.0154	-0.0325
CCc1ccc(C(=O)Nc2cccc(S(N)(=O)=O)c2)cc1	-0.0133	-0.00607	-0.0279	0.0112	0.028	-0.00467	-0.00416	-0.0306	0.0218	0.0201
ONC=Nc1nonc1-c1cccnc1	0.00986	-0.0105	-0.0403	0.000104	-0.0369	-0.0128	0.016	-0.0342	-0.00156	0.00719
O=C(CC1SC(=NC2CC3C=CC2C3)NC1=O)Nc1ccccc1Cl (stereo not given)	0.0694	0.0502	0.0241	-0.0131	-0.0156	0.0384	0.0688	0.032	0.0398	-0.0439
COc1ccc(CCNC(=O)c2ccccc2NC(=O)c2ccccc2C)cc1OC	-0.0118	-0.0452	-0.0544	-0.615 (active)	-0.381 (active)	-1.01 (active)	-0.839 (active)	-0.31 (active)	-0.582 (active)	-0.267 (active)
O=C(CCn1nc(-c2ccc(F)cc2)ccc1=O)NCc1ccccc1	0.0369	0.0341	0.06	-0.00672	0.0366	0.021	0.0385	0.0213	0.037	0.000143
Cc1ccc(I)cc1[N+](=O)[O-]	0.00211	-0.0212	0.0224	-0.0253	0.0293	0.0178	0.00943	-0.016	0.00957	-0.00671
NC(CS(=O)(=O)Cc1ccco1)=NO	0.0416	0.0173	0.00572	0.019	-0.0714	-0.017	-0.00211	-0.0186	-0.0304	-0.0219
CS(=O)(=NS(=O)(=O)c1ccc(OC(F)(F)F)cc1)c1ccccc1 (stereo not given)	0.0244	-0.0162	0.018	-0.00984	0.0614	0.00979	-0.0151	0.00446	0.0404	0.0068
